In PubChem BioAssay (NCATS) one finds Potency and outcome data, which are given here for twelve molecules.

The nature of assay [1]: qHTS for differential inhibitors of proliferation of Plasmodium falciparum line Dd2 (AID 1882). Note: nearly all actives have a fitted effect of over 65% in size. Note: potency is the fitted concentration of half-maximal effect. Particulars: Potency: Plasmodium falciparum Dd2 proliferation inhibition. In a few lines: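 RBC culture, 0.3% parasitemia / 2.5% Hct final; cpd added by pin tool in DMSO; 72 h, 37 C, 5% CO2; lysis buffer + SYBR Green I, o/n RT dark; FI 485/535; norm. to artemisinin 0.29 uM and DMSO.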

The nature of assay [2]: qHTS for differential inhibitors of proliferation of Plasmodium falciparum line W2 (AID 1883).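 Note: parasites grown with compound for 72 h before lysis and staining.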 Note: potency is the fitted concentration of half-maximal effect. Particulars: Potency: Plasmodium falciparum W2 proliferation inhibition. Background: In qHTS, concentration-response curves come from the screen itself.
The nature of assay [3]: qHTS for differential inhibitors of proliferation of Plasmodium falciparum line HB3 (AID 1886).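 Note: parasites grown with compound for 72 h before SYBR Green readout.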 Note: potency is the fitted concentration of half-maximal effect. Particulars: Potency: Plasmodium falciparum HB3 proliferation inhibition.
Assay [4] concerns the target ATP-dependent DNA helicase Q1 (Homo sapiens) (UniProt P46063). Put plainly: qHTS Validation Assay for Inhibitors of RecQ-Like Dna Helicase 1 (RECQ1) (AID 2353). In a few lines: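 RECQ1T1 50 nM; forked duplex (20 bp + 30-nt ss tails) 200 nM, ATP 2 mM final; pH 8.0, 2 mM MgCl2, 2.5 ug/ml poly(dI-dC); 15 min compound preincubation; discontinuous kinetic read over 2 h at RT.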

A short description of assay [5]: Cytometric Cell-Based qHTS for Inhibitors of the mTORC1 Signaling Pathway in MEF (Tsc2-/-, p53-/-) Cells (AID 2660).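 Note: Tsc2 and p53 null MEFs carrying empty vector with compound for 24 h; percent of cells above a phospho-rpS6 to PI ratio cutoff in each well; series mostly up to about 38 µM.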 In a few lines:
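Immunofluorescence qHTS of rpS6 Ser235/236 phosphorylation: MEFs (Tsc2-/-, p53-/-) treated 24 h, 37 C, in DMEM + 10% FBS. Alexa-488 signal normalized to PI count, referenced to rapamycin (7.5 nM) and DMSO; PI cell number recorded for viability.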

A short description of assay [6]: High Content Imaging Cell-Based qHTS for Inhibitors of the mTORC1 Signaling Pathway in MEF (Tsc2-/-, p53-/-) Cells (AID 2666).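 Note: percent of cells scored positive for phospho-rpS6 Ser235/236 immunostaining by imaging.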 In a few lines: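 Tsc2-/-, p53-/- MEFs (empty-vector stable) grown in DMEM + 10% FBS were exposed to compounds for 24 hrs at 37 degree Celsius, fixed, and stained with Alexa-488 anti-phospho-rpS6 Ser235/236 plus Hoechst. Imaging gave the percentage of positive cells per well.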

A short description of assay [7]: High Content Imaging Cell-Based qHTS for Inhibitors of the mTORC1 Signaling Pathway in MEF Cells (AID 2667). Note: potency is the fitted concentration of half-maximal effect. In a few lines: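 Tsc2-/-, p53-/- MEFs stably re-expressing WT Tsc2, grown in DMEM + 10% FBS, were treated with compounds for 24 hrs at 37 degree Celsius, fixed, and stained with Alexa-488 phospho-rpS6 Ser235/236 antibody plus Hoechst; results given as % positive cells.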

Assay [8] is described as follows: Validation screen for small molecules that induce DNA re-replication in MCF 10A normal breast cells (AID 463097). Note: nearly all actives have a fitted effect of over 60% in size. Note: potency is the fitted concentration of half-maximal effect. In a few lines: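 MCF 10A cells exposed to compound 48 hr at 37 C, 5% CO2, then Hoechst-stained 40 min. Laser-scanning imaging of nuclear DNA content (405 nm ex, 500-530 nm em); re-replication scored as rise in nuclei with elevated fluorescence intensity.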

For assay [9], the target named is Ubiquitin carboxyl-terminal hydrolase 2 (Homo sapiens) (UniProt O75604). As to the kind of experiment: qHTS Validation Assay for Inhibitors of Ubiquitin-specific Protease USP2a Using CHOP2 as the Reporter (AID 463106). In a few lines: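 Readout was coupled fluorescence (Ex 485/Em 531 nm), read 60 min after adding 25 nM final Ub-CHOP2 and 25 nM reporter substrate. Beforehand, 10 nM final USP2 core had 30 min at RT with compound in pH 8.0 buffer. Curves were fitted after normalization to NEM and flagged for artifacts using time-zero reads.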

Assay [10] addresses DNA polymerase III PolC-type (Bacillus subtilis (strain 168)) (UniProt P13267). As to the kind of experiment: qHTS Validation Assay for the Inhibitors of DNA Replication in Gram-Positive Bacteria (AID 485295).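 Note: PicoGreen fluorescence of double-stranded DNA made on primed circular M13 template; series mostly up to about 57 µM.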 In a few lines: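 Reconstituted B. subtilis Pol III holoenzyme (PolC, beta clamp, SSB, primase) preincubated with compound, then M13Gori single-stranded circular template with dNTPs/NTPs added; room temperature reaction. Stopped with EDTA/PicoGreen; dsDNA fluorescence read, EDTA as full-inhibition control.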

In assay [11] the target is Tumor susceptibility gene 101 protein (Homo sapiens) (UniProt Q99816). Put plainly: qHTS Validation Assay for Iinhibitors of HIV-1 Budding by Blocking the Interaction of PTAP/TSG101 (AID 485342; calls by dose curve). In a few lines:
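Tsg101 binding domain (10 uM) with FITC-labeled PTAP peptide (50 nM) in HEPES pH 7.5 buffer, 20 min at r.t. with compounds. Binding measured by fluorescence polarization.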

The nature of assay [12]: qHTS Validation Assay to Find Inhibitors of Chronic Active B-Cell Receptor Signaling (AID 485345; active = well fitted curve in the direction sought with a large enough effect in the main read-out, with a control signal flat, not every such curve was filed as active). In a few lines: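 Read-out: ratio of filter-corrected green (IkappaBalpha fusion) to red (native) luciferase signal in doxycycline-induced TMD8 cells after 4 h at 37C. Titration spanned 46 uM–3 nM; Data were normalised to basal cells and 10 uM MG-132 wells.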
Assay [13] deals with Beta-2 adrenergic receptor (Homo sapiens) (UniProt P07550). As to the kind of experiment: qHTS validation assay of beta-arrestin-biased ligands of beta2-adrenergic receptor (AID 485366). In a few lines:
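Agonism was measured as beta-arrestin recruitment to recombinant beta2-AR, releasing tTA to drive luciferase. Cells were exposed for 18 hr at 37 degrees C to a series up to 46 microM. %Activity from corrected luminescence gave concentration-response curves.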

A short description of assay [14]: Cytometry Cell-Based qHTS for Inhibitors of the mTORC1 Signaling Pathway in MEF cells (AID 2668).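 Note: Tsc2-/- p53-/- mouse embryonic fibroblasts stably re-expressing wild-type Tsc2; percent cells positive for phospho-rpS6 Ser235/236 relative to propidium iodide stain; series mostly up to about 38 µM.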 In a few lines: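 MEFs (Tsc2-/-, p53-/- stably expressing WT Tsc2) treated 24 h at 37 degree Celsius, fixed, stained with Alexa-488 anti-phospho-rpS6 Ser235/236 and propidium iodide; Acumen laser scanning. Reported as % positive cells, phospho-S6 normalized to PI.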

For assay [15], the target named is Ferritin light chain (Equus caballus) (UniProt P02791). As to the kind of experiment: qHTS Validation Assay for Identification of Novel General Anesthetics (AID 2323). Note: series mostly up to about 77 µM. In a few lines: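 Horse-spleen apoferritin (10 uM) in PBS with 50% saturated 1-aminoanthracene; compounds pin-transferred, 10 min at room temperature. Fluorescence read at 380/535 nm, normalized to free 1-AMA and 1-AMA/apoferritin values; four-parameter Hill fit.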

The target in assay [16] is RecQ-like DNA helicase BLM (Homo sapiens) (UniProt P54132). As to the kind of experiment: qHTS Validation Assay for Inhibitors of Bloom's syndrome helicase (BLM) (AID 2364). In a few lines: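 Forked 20-bp duplex substrate (200 nM, TAMRA/BHQ-2) plus 2 mM ATP added after 15 min compound preincubation with 50 nM enzyme, pH 8.0, poly(dI-dC) 2.5 ug/ml. Strand separation followed by fluorescence (525/598 nm) over 2 h, normalized to enzyme-free and DMSO controls.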

Each structure is given as a SMILES string. Inconclusive results are not listed. Active and inactive are the calls of the source. Unless noted, calls come from the whole dose curve; as a rule, active = well fitted curve in the direction sought with a large enough effect; inconclusive = small, poorly fitted or top-dose-only effect, or another doubt; inactive = no such curve, though single readings can be large; an effect the other way counts as inactive or inconclusive. Residues, ends and D or L forms follow the SMILES beside them. *: point of attachment. Cbz = O=C(OCc1ccccc1)*

Sequence of Ferritin light chain (Equus caballus) (P02791 2-175 limits assumed): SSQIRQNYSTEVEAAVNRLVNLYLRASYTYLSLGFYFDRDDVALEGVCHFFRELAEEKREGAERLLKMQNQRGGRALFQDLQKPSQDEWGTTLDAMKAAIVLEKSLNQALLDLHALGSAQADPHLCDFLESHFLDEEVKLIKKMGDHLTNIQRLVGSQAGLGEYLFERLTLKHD
Sequence of Ubiquitin carboxyl-terminal hydrolase 2 (Homo sapiens) (O75604 whole entry, looked up): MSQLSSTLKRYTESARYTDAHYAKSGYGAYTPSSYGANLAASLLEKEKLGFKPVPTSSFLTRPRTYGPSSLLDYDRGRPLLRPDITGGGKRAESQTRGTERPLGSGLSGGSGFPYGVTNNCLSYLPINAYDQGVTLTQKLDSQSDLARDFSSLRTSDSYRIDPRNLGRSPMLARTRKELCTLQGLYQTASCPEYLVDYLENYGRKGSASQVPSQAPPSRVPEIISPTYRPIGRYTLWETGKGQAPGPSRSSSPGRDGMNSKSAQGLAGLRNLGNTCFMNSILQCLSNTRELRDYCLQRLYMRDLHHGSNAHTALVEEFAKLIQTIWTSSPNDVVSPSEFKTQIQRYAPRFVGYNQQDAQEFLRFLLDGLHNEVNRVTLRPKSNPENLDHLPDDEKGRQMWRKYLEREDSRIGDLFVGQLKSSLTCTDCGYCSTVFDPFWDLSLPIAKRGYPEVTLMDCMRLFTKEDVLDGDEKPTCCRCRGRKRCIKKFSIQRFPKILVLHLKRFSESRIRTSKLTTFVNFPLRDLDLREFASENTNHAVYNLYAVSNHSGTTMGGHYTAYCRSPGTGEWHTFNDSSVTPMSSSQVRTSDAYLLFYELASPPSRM
Sequence of Tumor susceptibility gene 101 protein (Homo sapiens) (Q99816 whole entry, looked up, the tested form may be a part): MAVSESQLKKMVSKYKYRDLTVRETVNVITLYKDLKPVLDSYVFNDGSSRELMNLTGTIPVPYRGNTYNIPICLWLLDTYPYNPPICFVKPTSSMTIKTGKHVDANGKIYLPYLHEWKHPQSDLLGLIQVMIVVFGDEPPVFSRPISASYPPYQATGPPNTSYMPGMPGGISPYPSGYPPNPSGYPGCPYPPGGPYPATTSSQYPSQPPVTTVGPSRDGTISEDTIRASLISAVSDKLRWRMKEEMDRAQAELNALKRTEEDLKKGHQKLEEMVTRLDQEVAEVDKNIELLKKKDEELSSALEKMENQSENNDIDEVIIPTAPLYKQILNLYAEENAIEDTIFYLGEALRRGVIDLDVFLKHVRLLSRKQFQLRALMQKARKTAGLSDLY
Sequence of DNA polymerase III PolC-type (Bacillus subtilis (strain 168)) (P13267 whole entry, looked up): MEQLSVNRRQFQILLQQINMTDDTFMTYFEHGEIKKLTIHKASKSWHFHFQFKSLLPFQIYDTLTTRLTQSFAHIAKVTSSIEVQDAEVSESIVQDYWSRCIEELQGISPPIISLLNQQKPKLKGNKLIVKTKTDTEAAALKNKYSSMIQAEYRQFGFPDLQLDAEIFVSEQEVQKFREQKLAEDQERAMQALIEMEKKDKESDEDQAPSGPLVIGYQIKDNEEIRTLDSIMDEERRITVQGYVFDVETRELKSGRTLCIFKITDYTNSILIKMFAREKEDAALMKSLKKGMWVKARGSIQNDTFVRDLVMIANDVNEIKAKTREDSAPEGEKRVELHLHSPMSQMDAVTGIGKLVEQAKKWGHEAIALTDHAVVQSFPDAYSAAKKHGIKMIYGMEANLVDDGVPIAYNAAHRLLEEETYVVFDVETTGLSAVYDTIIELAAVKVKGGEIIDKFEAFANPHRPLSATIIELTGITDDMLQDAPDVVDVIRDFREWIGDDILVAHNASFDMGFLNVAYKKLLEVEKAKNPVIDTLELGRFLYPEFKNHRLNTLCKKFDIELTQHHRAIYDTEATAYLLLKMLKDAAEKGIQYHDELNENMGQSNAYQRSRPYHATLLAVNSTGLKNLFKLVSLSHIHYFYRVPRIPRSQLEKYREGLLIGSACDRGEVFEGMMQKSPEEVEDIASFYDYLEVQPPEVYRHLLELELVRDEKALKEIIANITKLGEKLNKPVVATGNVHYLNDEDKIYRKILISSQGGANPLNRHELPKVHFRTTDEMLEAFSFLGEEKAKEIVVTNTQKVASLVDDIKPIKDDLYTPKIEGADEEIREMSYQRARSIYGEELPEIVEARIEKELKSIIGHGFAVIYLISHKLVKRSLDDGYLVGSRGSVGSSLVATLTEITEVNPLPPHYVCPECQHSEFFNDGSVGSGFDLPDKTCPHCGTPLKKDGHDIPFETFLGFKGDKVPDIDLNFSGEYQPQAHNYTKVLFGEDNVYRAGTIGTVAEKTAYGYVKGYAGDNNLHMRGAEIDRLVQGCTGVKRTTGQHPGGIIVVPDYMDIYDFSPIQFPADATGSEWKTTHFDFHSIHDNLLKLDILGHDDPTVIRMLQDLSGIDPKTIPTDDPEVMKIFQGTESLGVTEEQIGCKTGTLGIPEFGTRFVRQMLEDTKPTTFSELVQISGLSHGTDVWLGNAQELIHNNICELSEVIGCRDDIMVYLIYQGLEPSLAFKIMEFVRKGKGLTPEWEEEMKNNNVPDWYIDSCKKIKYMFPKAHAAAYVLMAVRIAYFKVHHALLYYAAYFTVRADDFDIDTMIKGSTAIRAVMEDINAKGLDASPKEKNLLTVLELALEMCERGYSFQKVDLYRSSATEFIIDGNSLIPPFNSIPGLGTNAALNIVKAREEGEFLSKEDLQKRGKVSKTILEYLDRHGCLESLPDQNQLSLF
Sequence of ATP-dependent DNA helicase Q1 (Homo sapiens) (P46063 whole entry, looked up): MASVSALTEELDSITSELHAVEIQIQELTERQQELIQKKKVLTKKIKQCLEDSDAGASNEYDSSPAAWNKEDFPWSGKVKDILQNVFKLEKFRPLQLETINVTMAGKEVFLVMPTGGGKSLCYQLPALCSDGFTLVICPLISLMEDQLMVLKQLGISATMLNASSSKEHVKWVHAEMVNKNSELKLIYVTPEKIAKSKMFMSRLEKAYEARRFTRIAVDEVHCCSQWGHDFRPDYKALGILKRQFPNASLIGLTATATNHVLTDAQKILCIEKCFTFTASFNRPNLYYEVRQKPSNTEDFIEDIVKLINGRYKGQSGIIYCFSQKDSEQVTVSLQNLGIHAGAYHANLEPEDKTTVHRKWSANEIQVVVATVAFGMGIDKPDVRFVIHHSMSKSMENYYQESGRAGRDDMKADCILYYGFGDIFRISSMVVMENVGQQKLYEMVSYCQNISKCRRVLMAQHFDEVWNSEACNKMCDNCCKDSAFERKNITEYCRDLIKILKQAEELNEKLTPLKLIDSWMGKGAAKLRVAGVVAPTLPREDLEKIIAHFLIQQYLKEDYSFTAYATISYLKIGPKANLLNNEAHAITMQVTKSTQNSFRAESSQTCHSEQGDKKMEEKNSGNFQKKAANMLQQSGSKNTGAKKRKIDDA
Sequence of Beta-2 adrenergic receptor (Homo sapiens) (P07550 whole entry, looked up): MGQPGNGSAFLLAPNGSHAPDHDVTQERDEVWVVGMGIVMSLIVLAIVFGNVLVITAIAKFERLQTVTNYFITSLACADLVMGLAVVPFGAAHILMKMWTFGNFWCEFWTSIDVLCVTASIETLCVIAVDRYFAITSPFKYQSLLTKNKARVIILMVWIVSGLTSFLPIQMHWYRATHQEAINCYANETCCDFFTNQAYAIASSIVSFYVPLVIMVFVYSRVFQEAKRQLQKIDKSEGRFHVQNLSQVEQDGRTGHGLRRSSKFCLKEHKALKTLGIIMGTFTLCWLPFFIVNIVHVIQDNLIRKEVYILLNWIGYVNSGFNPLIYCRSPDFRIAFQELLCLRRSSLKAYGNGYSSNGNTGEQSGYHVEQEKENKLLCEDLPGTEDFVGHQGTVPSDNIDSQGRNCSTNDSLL

For the molecule `O=C(O)C1=CCCNC1`, the Potency result in assay [1], in assay [2], in assay [3], in assay [4], in [6] and in [7] was “inactive” throughout. Also, the Potency result in [8], in assay [9] and in assay [10] was “inactive” in each case. In addition, the outcome in assay [5], in assay [11], in assay [12] and in [13] was inactive.

As for `Cc1cccc(C)c1OCC(N)C(C)C` (centres undefined), the Potency in [1] was 4.47 µM (active); in assay [2], 0.708 µM (active). Further, the Potency result in assay [3], in assay [4], in [6], in assay [7], in assay [8] and in assay [9] was “inactive” throughout. Besides, the Potency result in assay [10] is “inactive”. Besides, the outcome in assay [5], in assay [11], in [12] and in assay [13] was inactive.

On to `NC(N)=N[C@@H](CCC(=O)O)C(=O)O`, for which the Potency entry in assay [1], in assay [2], in [3], in assay [4], in assay [6] and in assay [7] was “inactive” each time. The Potency entry in [14], in [8], in assay [9] and in assay [10] was “inactive” in each case. Besides, the molecule was called inactive in [5], in assay [11], in assay [12] and in [13].

As to `CCn1c(=O)[nH]c2cc(Cl)c(Cl)cc21`, the Potency entry in assay [1], in assay [2], in assay [3], in [15], in [4] and in assay [6] was “inactive” throughout. In addition, the Potency result in [14], in assay [8], in assay [9] and in assay [10] was “inactive” in each case. Moreover, the result in assay [11] and in [13] was inactive.

For `CC(C)(C)c1cc(/C=C(\C#N)C(N)=S)cc(C(C)(C)C)c1O`, the Potency in [1] is 8.91 µM (active); in assay [2] it was 2.82 µM (active); in assay [3] it was 6.31 µM (active); in [8], 3.16 µM (active). Also, the molecule was classed as inactive in assay [5], in assay [11] and in [13]. The Potency result in [9] and in assay [10] was “inactive” in each case.

On to `CN1CCCC1CCOC(C)(c1ccccc1)c1ccc(Cl)cc1` (centres undefined), for which the Potency in assay [1] was 10 µM (active); in [2], 2.51 µM (active); in assay [3], 5.01 µM (active); in [7], 14.7 µM (active). Further, the Potency entry in [15], in assay [4], in [9] and in assay [10] was “inactive” throughout. The molecule was classed as inactive in assay [5] and in assay [11].

Take `Nc1ncnc2c1c(-c1ccc(Oc3ccccc3)cc1)cn2C1CCCC1`: the Potency in [1] is 7.94 µM (active); in assay [2], 3.55 µM (active); in assay [3], 12.6 µM (active); in assay [8], 3.16 µM (active). In addition, the Potency entry in assay [6], in [7], in [9] and in [10] was “inactive” in each case. Also, the call in assay [11] and in assay [13] was inactive.

For `CC(C)[C@H](NC(=O)OCc1ccccc1)C(=O)N[C@H](C=O)Cc1ccccc1` (Cbz-Val-Phe-aldehyde), the Potency in [1] was 4.47 µM (active); in assay [2] it was 2.82 µM (active); in [3], 5.01 µM (active). In addition, the Potency result in assay [15], in [6], in assay [7], in assay [14], in assay [9] and in assay [10] was “inactive” in each case. Also, the molecule was classed as inactive in [5], in assay [11] and in assay [12].

With `NC(N)=[N+]1CCc2ccccc2C1`, the Potency result in assay [1], in assay [2], in [3], in assay [15], in assay [6] and in assay [7] was “inactive” each time. The Potency result in [14], in assay [8], in assay [9] and in assay [10] was “inactive” in each case. Further, the result in [5], in assay [11], in [12] and in assay [13] was inactive.

Take `COC(=O)C(N)Cc1ccc(Cl)cc1` (centres undefined): the Potency entry in [1], in assay [2], in assay [3], in [15], in assay [16] and in assay [6] was “inactive” each time. In addition, the Potency result in assay [7], in assay [14], in [8], in assay [9] and in [10] was “inactive” in each case. Moreover, the molecule was classed as inactive in assay [5], in [11], in assay [12] and in assay [13].

As to `CC1=C(/C=C/C(C)=C/C=C/C(C)=C\C(=O)O)C(C)(C)CCC1`, the Potency in [1] was 10 µM (active); in assay [2], 8.91 µM (active); in [3], 10 µM (active). The Potency entry in [4], in assay [6], in assay [8], in [9] and in [10] was “inactive” throughout. Besides, the result in [5], in assay [11] and in assay [13] was inactive.

Take `CCC1(O)CC2CN(CCc3c([nH]c4ccccc34)[C@@](C(=O)OC)(c3cc4c(cc3OC)N(C=O)C3[C@]45CCN4CC=C[C@@](CC)([C@@H](OC(C)=O)[C@]3(O)C(=O)OC)[C@H]45)C2)C1` (some centres undefined): the Potency in assay [1] is 0.1 µM (active); in assay [2] it was 0.0501 µM (active); in assay [3], 1.78 µM (active); in [8], 0.0447 µM (active). In addition, the molecule was called inactive in assay [5], in [11] and in assay [13]. The Potency entry in [6], in [7], in assay [9] and in [10] was “inactive” throughout.
